Screening data (PubChem)
GAA inh = blocks human lysosomal alpha-glucosidase | purified human GAA, 4-MU-alpha-glucoside fluorescence | Potency, µM (series often up to 76.9 µM), for inactives: top-dose activity change, negative = inhibition, most hits filed as inhibitors | 0.005% of 200,000 active | AID 1466;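 note: potency is the fitted concentration of half-maximal effect; plate controls were uninhibited enzyme wells for no effect and no-enzyme background for full effect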
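Fluorescence at Ex 365/Em 440 nm from 4-methylumbelliferone reported enzyme activity after 20 min at room temperature. Reactions used 4 nM enzyme and 400 uM substrate at pH 5.0; curves fitted with the Hill equation.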
N370S GC = inhibits or activates N370S mutant glucocerebrosidase; P04062; N370S GC spleen homogenate, 4MU-glucoside fluorescence; Potency, µM (titrated, usually from 59.4 µM), for the others: at the top dose activity change, negative = inhibition, usual class: inhibitors; 0.092% of 330,000 active; AID 2101;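 note: potency is the fitted concentration of half-maximal effect; 0% = full enzyme activity and -100% = no enzyme basal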
GAA spleen mod = inhibitors or activators of human alpha-glucosidase in spleen homogenate. 0.006% of 240,000 active. human spleen homogenate, 4-MU-alpha-glucoside fluorescence. Potency, µM (doses to about 79.9 µM), without a hit: at the top dose activity change, negative = inhibition, actives largely listed as inhibitors. P10253;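 note: potency is the fitted concentration of half-maximal effect; 0% = enzyme with vehicle and -100% = no enzyme basal signal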
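Enzyme source: human spleen homogenate, 1 ug/well. Buffer 50 mM citric acid/K phosphate pH 5.0, 0.01% Tween-20. 4-MU-alpha-glucoside 1 mM; 37 C x 40 min; NaOH/glycine stop; fluorescence.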
GLA inh pH 4.5 = inhibitors of human alpha-galactosidase A at pH 4.5; AID 1467; purified enzyme, 4-MU-alpha-Gal fluorescence, pH 4.5; activity change, negative = inhibition, % at 105 µM; 230,000 tested, under 10 active;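 note: 0% = full activity with enzyme and -100% = basal without enzyme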
Target sequence (P06280 whole entry, looked up): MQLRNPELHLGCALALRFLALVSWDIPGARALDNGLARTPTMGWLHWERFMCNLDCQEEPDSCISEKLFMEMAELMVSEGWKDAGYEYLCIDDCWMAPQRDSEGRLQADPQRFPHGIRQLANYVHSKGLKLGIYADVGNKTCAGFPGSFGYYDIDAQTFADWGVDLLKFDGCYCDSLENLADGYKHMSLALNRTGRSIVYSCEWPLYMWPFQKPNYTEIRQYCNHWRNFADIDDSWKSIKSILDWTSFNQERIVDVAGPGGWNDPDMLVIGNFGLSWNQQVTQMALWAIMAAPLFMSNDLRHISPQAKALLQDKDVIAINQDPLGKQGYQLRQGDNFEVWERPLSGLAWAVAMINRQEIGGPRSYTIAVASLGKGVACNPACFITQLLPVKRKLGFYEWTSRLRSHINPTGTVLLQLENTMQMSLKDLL
GAA glycogen mod = alters human alpha-glucosidase cleavage of glycogen; P10253; recombinant GAA, glycogen substrate, Amplex Red glucose oxidase fluorescence; Potency, µM (doses to about 76.4 µM), for the others: top-dose activity change, negative = inhibition, usual class: inhibitors; 0.38% of 300,000 active;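 note: potency is the fitted concentration of half-maximal effect; 0% = full enzyme reaction and -100% = no-enzyme basal signal; the screen sought inhibitors and activators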
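qHTS, 1536-well; enzyme 4 nM final; cpd up to 77 uM; substrate bovine liver glycogen 30 ug; 50 mM citrate/phosphate pH 5.0, 0.01% Tween-20; 37 C, 40 min; Amplex Red detection 45 min RT; Hill fit → AC50.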
GLA spleen mod = alpha-galactosidase A (human) modulation; P06280; human spleen homogenate, 4MU-alpha-Gal fluorescence, 40 min; Potency, µM (doses to about 80 µM), for inactives: at the highest dose activity change, negative = inhibition, hits mostly inhibitors; 0.008% of 240,000 active;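 note: potency is the fitted concentration of half-maximal effect; 0% = enzyme with vehicle and -100% = no enzyme basal signal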
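Fluorogenic readout (Ex 365/Em 440 nm) of 4-methylumbelliferone released from 1 mM 4-MU-alpha-galactoside by spleen homogenate, 40 min at 37C, pH 5.0. Data normalized to no-enzyme and enzyme controls; Hill-equation AC50 from compound titrations.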
Active calls of the source: *; ? = inconclusive; . = no result given; [ ] = dose if it differs, or a comment. Sampled rows, rich in hits. Any-hit rate of the full collection: about 0.41%. Calls come from the whole dose curve; as a rule, active = well fitted curve in the direction sought with a large enough effect; inconclusive = small, poorly fitted or top-dose-only effect, or another doubt; inactive = no such curve, though single readings can be large; an effect the other way counts as inactive or inconclusive.

SMILES	GAA inh	N370S GC	GAA spleen mod	GLA inh pH 4.5	GAA glycogen mod	GLA spleen mod
CN(C)c1ccc(-c2nc3ccccn3c2Nc2ccc3c(c2)OCCO3)cc1	.	.	.	.	18µM*	.
O=C(/C=C/c1ccc(O)c(O)c1)O[C@@H](C(=O)O)[C@@H](OC(=O)/C=C/c1ccc(O)c(O)c1)C(=O)O	.	-26%	-7%	.	.	-7%
CCc1cccc(NC(=O)CN2Cc3ccccc3C2=O)c1	.	.	.	.	-7%[76.3 µM]	.
Cc1ccc(NS(=O)(=O)c2ccc3[nH]c4c(c3c2)CCCC4)cc1N(C)C	.	.	.	.	0%[76.3 µM]	.
COc1cc(C2Nc3cccc4cccc(c34)N2)ccc1O	.	1%	.	.	3%[76.3 µM]	.
O=C1NN(c2cccc(Br)c2)C(=O)/C1=C\c1ccc(O)cc1	.	-6%	.	.	1%	.
O=C(N/N=C/c1ccc(-c2ccccc2Cl)o1)c1ccccc1	-5%	-11%	3%	1	5%	8%
CC(=O)Nc1ccc(N2CCN(C(=O)c3cccs3)CC2)cc1	-1%	4%	5%	-1	4%	12%
COc1cccc(C2=Nn3c(nnc3-c3ccccc3C)SC2)c1	.	-7%	-2%	.	.	14%
COc1cc(OC)c(NC(=O)CC(C)S(=O)(=O)c2ccc3c(c2)NC(=O)CO3)cc1Cl (stereo not drawn)	.	.	.	.	-12%[76.3 µM]	.
CCC(=O)[C@]12O[C@@]3(C4C(=O)OCCC41)N(CC)C(C)=C(C(=O)OC)C(c1ccccc1)N3C2=O (stereo partly drawn)	.	20%[12.8 µM]	-1%[17.4 µM]	.	.	1%[17.5 µM]
Cc1ccc2c(c1)N(CCCC(=O)NCc1cccc(F)c1)C(=O)CO2	.	.	.	.	45µM*	.
c1ccc(-c2ccc(N3CC4(CCNCC4)C3)cc2)cc1	.	?	-12%	.	.	1%
Cc1cc(O)cc(C)c1Cl	.	-3%	-7%	2	.	-4%
CCCCc1cc(=O)oc2cc(OC(C)C(=O)NCCN3CCOCC3)c(Cl)cc12 (stereo not drawn)	.	20µM*	.	.	.	.
Oc1ccc(Nc2nc(-c3ccc4ccccc4c3)cs2)cc1	?	?	10%	2	5.6µM*	10%
COc1ccc(/C=C/C(=O)CC(=O)/C=C/c2cccc(O)c2OC)cc1O	.	?	-4%	.	.	-16%
Oc1ccc(Nc2nc(-c3ccccc3F)nc3ccccc23)cc1	.	?	.	.	3%	.
COc1ccc(N(CC(=O)Nc2cccc(F)c2)S(=O)(=O)c2c(C)[nH]c(=O)[nH]c2=O)cc1	.	11µM*	.	.	.	.
COc1cc(C2C3=C(CCCC3=O)Nc3[nH]n(-c4ccccc4)c(=O)c32)ccc1O (stereo not drawn)	3%	-11%	-12%	-20	28µM*	?
CC(=O)N1CCN(S(=O)(=O)c2ccc3c(c2)CC(=O)N3)CC1	.	.	.	.	12µM*	.
COc1cccc(CNC(=O)c2c(O)nc3ccccn3c2=O)c1	.	.	.	.	-2%[76.3 µM]	.
Cc1c(NC(=O)CN2CCN(c3ccc([N+](=O)[O-])cc3)CC2)c(=O)n(-c2ccccc2)n1C	-4%	-12%	-9%	-10	3%	-3%
COc1ccc(-c2c(O)c3cc(O)cc(O)c3oc2=O)cc1	.	-1%	2%	.	.	-4%
CCN(CC)c1cccc(OC2=NS(=O)(=O)c3ccccc32)c1	-5%	-11%	-4%	-49	28µM*	-3%
SMILES	GAA inh	N370S GC	GAA spleen mod	GLA inh pH 4.5	GAA glycogen mod	GLA spleen mod
C#CCOCCOCCOCCNc1nc(N2CCN(C(=O)CCCCCCCCCCNC(=O)[C@H](CCCCN)n3cc(CCO)nn3)CC2)nc(N2CCN(C(=O)CCCCCCCCCCNC(=O)[C@H](CCCN=C(N)N)n3cc(C[C@@H](C)CC)nn3)CC2)n1	.	7.9µM*	.	.	.	.
O=C(CSc1cn(CCNC(=O)c2cccc(C(F)(F)F)c2)c2ccccc12)Nc1ccc2c(c1)OCCO2	.	.	.	.	35µM*	.
COC(=O)CNc1c(-c2ccccc2)nc2ccc(Br)cn12	-8%	11µM*	-7%	-2	?	-17%
CCCN1CCCc2cc(CN(CCCN3CCOCC3)C(=O)Nc3ccc(OCC)cc3)ccc21	?	?	0%	-7	3.5µM*	-6%
O=C(Nc1ccc(OCC(=O)N2CCN(S(=O)(=O)c3ccccc3)CC2)cc1)c1ccco1	28µM*	.	?	-4	-24%	-9%
N=c1c2c(-c3ccccc3)c(-c3ccccc3)n(Cc3ccco3)c2ncn1CCCN1CCOCC1	-5%	-24%	-5%	-12	-6%	-3%
CCOC(=O)C1CCCN(c2c(C(=O)c3ccc(OCC)cc3)cnc3ccccc23)C1 (stereo not drawn)	.	.	.	.	11µM*	.
O=C(NCCC1=CCCCC1)c1ccc2c(c1)N(Cc1ccccc1F)C(=O)c1ccccc1S2=O (stereo not drawn)	.	.	.	.	-12%[76.3 µM]	.
CC(=O)/C(=N/Nc1ccccc1)N1CCOCC1	-5%	-5%	-16%	-2	10µM*	-9%
Oc1ccccc1/C=N/Nc1nccnc1Cl	-1%	-23%	1%	6	-1%	3%
CCOC(=O)C1CCc2sc(N)c(C#N)c21 (stereo not drawn)	-13%	-1%	6%	-1	5µM*	3%
C=C(CC(=O)OC)C[C@]1(CC(=O)OC)CC2(CC=C(C)C)C(=O)C(C(=O)c3ccccc3)=C(OC(=O)c3ccc(Br)cc3)C(CC=C(C)C)(C1)C2=O (stereo partly drawn)	.	-2%[12.8 µM]	-11%[17.4 µM]	.	.	9%[17.5 µM]
O=C(CSc1cn(CCNC(=O)c2ccccc2F)c2ccccc12)Nc1ccc(F)cc1	.	.	.	.	-13%[76.3 µM]	.
NC(=S)N/N=C1/CCSc2ccc3ccccc3c21	-15%	?	-7%	-14	28µM*	5%
COC(=O)CC[C@@H](C(=O)O)N1C(=O)c2ccccc2C1=O	-2%	-4%	0%	3	-1%	-3%
CCc1ccccc1NC(=O)C1(S(=O)(=O)c2ccc(Cl)cc2)CC1	.	.	.	.	5%[76.3 µM]	.
Cc1ccc(CNc2nc(-c3cccs3)nc3ccccc23)cc1	-10%	14µM*	-7%	-2	-12%	-18%
CCc1ccc(NC(=O)c2ccc3c(O)c(S(=O)(=O)c4ccc(Cl)cc4)c(=O)[nH]c3c2)cc1	.	.	.	.	17%[76.3 µM]	.
COc1ccc(O)c(-c2c(-c3ccc(Cl)cc3)n[nH]c2C)c1	-8%	-17%	1%	-7	10µM*	-5%
CCc1ccc(O)c(N=Cc2ccccc2O)c1	-3%	-7%	-4%	-13	11µM*	-2%
Nc1nc(-c2ccccc2)c(N=Nc2ccc(Cl)cc2)s1	-2%	2.5µM*	2%	-9	-4%	2%
CCOC(=O)Nc1ccc2c(c1)Nc1ccccc1S2	-10%	-5%	2%	-8	14µM*	0%
CC(C)CC(=O)NC(NC(=S)Nc1sc2c(c1C#N)CCCC2)C(Cl)(Cl)Cl (stereo not drawn)	-8%	8%	1%	-9	28µM*	13%
CCOC(=O)C1(Cc2ccccc2C(F)(F)F)CCN(C(C)CCn2cccn2)CC1 (stereo not drawn)	?	11%	1%	0	4.5µM*	3%
